Screens (PubChem BioAssay)
Hits are enriched below; roughly 12% of the tested compounds scored in any of these assays.
SARS PLP yeast: inhibitors of SARS-CoV papain-like protease in yeast. S. cerevisiae expressing SARS-CoV PLpro, growth rescue. Potency, µM (titrated, usually from 32.9 µM), without a hit: top-dose activity, positive = growth rescue, actives largely listed as activators. 330,000 tested, 0.19% active. AID 485353; calls by dose curve; also: 0% is about no effect; nearly all actives have a fitted effect of over 55% in size
AmpC inh detg: inhibitors of E. coli AmpC beta-lactamase with detergent | P00811 | AmpC hydrolysis of nitrocefin, absorbance 480 nm, 0.01% Triton | Potency, µM (highest dose often 114 µM), for inactives: top-dose activity change, negative = inhibition, actives largely listed as inhibitors | 370,000 tested, 0.041% active | AID 485294;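 also: 0% = no-compound wells and -100% = no-enzyme wells; nearly all actives have a fitted effect of over 25% in size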
Target sequence (P00811 whole entry, looked up): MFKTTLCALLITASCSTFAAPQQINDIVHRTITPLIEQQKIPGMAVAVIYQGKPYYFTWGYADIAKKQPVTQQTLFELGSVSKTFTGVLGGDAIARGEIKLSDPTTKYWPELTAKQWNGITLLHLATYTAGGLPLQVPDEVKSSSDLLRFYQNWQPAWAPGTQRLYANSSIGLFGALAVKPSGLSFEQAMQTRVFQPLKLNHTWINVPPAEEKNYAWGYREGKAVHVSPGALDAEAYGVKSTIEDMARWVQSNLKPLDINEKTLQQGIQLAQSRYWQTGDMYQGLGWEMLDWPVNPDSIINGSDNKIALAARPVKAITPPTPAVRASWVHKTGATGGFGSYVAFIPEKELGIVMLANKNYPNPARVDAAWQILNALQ
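AmpC (5.3 nM in the dispensed reagent) in 20 mM phosphate pH 7.0 with 0.01% (detergent screen) or 0.0001% Triton X-100 was preincubated with compounds for 15 min at room temperature. Nitrocefin was then added from an 800 uM solution, and hydrolysis was followed at 480 nm.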
Sm TGR inh: blocks Schistosoma mansoni thioredoxin glutathione reductase; Potency, µM (highest dose often 114 µM), for the others: top-dose activity change, negative = inhibition, most hits filed as inhibitors; purified TGR, DTNB reduction, TNB absorbance 405 nm; AID 485364; 360,000 tested, 3% active; also: % is scaled to controls: 0 for no effect and ±100 for the full control effect; nearly all actives have a fitted effect of over 60% in size
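Kinetic colorimetric format: TGR-catalysed, NADPH-driven DTNB reduction monitored via TNB absorbance. Enzyme dispensed at 20 nM; compound exposure 15 min at room temperature before reaction start.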
Pf growth 96h: P. falciparum growth inhibition at 96 hour, primary screen for plastid delayed-death inhibitors; AID 504834; 320,000 tested, 6.9% active; P. falciparum luciferase reporter growth, 96 h; Potency, µM (highest dose often 28.7 µM), without a hit: top-dose activity change, negative = inhibition, usual class: inhibitors; also: % is scaled to controls: 0 for no effect and ±100 for the full control effect
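Parasite growth measured via integrated firefly luciferase reporter in P. falciparum. Infected erythrocytes at 2% hematocrit, 0.05% parasitemia final were treated 96 hours at 37 C under 5% CO2, and luminescence was read.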
AmpC inh no detg: inhibitors of E. coli AmpC beta-lactamase without detergent. 330,000 tested, 0.52% active. Potency, µM (titrated, usually from 57.1 µM), for inactives: top-dose activity change, negative = inhibition, usual class: inhibitors. AmpC nitrocefin hydrolysis, absorbance 480 nm, 0.0001% Triton;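 also: plate controls were no compound for no effect and no enzyme for full effect; nearly all actives have a fitted effect of over 20% in size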
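20 mM phosphate pH 7.0 + 0.01% (detergent screen) or 0.0001% Triton X-100; 5.3 nM AmpC reagent; cpd preinc 15 min RT; nitrocefin (800 uM stock) to start; A480 q20 s × 4 min; Activity was normalised to no-enzyme and no-compound control wells.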
Pf growth 48h: P. falciparum growth inhibition at 48 hours (one generation); P. falciparum luciferase growth in erythrocytes, 48 h; Potency, µM (highest dose often 28.7 µM), without a hit: at the highest dose activity change, negative = inhibition, hits mostly inhibitors; 310,000 tested, 5.9% active; AID 504832; also: % is scaled to controls: 0 for no effect and ±100 for the full control effect
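Parasite viability was followed by luminescence of a genomically integrated firefly luciferase. Cultures held 0.1% parasitemia at 2% hematocrit (final), incubated under 5% CO2 at 37 C.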
Starred values were filed as active, the others as inactive. Unless noted, calls follow the shape of the dose curve; as a rule, active = well fitted curve in the direction sought with a large enough effect; inconclusive = small, poorly fitted or top-dose-only effect, or another doubt; inactive = no such curve, though single readings can be large; an effect the other way counts as inactive or inconclusive. Potency is read from the fitted curve at half-maximal effect.

How did CCN(c1ccccc1)c1nnc(NC(=O)Nc2ccc(C)cc2)s1 do in these assays?
AmpC inh detg: 22%; Sm TGR inh: -2%

Results for O=C(Nc1cccc(S(=O)(=O)N2CCCCC2)c1)C1=NN(c2ccccc2)C(=O)CC1 ?
SARS PLP yeast: 2%; AmpC inh detg: 6%; Sm TGR inh: -13%; Pf growth 96h: 6.6µM*; AmpC inh no detg: 1%; Pf growth 48h: 5.2µM*

How did Cc1ncc(C[n+]2csc(C)c2C)c(N)n1 do in these assays?
SARS PLP yeast: 1%; AmpC inh detg: -3%; Sm TGR inh: 25µM*; Pf growth 96h: 2%; AmpC inh no detg: -4%; Pf growth 48h: -1%

What do the screens show for `COC(=O)c1cc(-c2cccc(OC)c2)c2c(=O)[nH]c(=O)n(C)c2n1`?
SARS PLP yeast: 1%; AmpC inh detg: -3%; Sm TGR inh: -9%; Pf growth 96h: 13%; AmpC inh no detg: 13%; Pf growth 48h: inconclusive

Results for CCc1cccc2c(C(=O)COC(=O)c3c(C)noc3C)c[nH]c12 ?
SARS PLP yeast: 5%; AmpC inh detg: -8%; Sm TGR inh: 5%; Pf growth 96h: 57%; AmpC inh no detg: 0%; Pf growth 48h: 25%

How did Cc1ccc(/C=c2\sc3n(c2=O)CN(c2ccc(Br)cc2)CN=3)o1 do in these assays?
SARS PLP yeast: 0%; AmpC inh detg: -20%; Sm TGR inh: 13µM*; Pf growth 96h: inconclusive; AmpC inh no detg: -34%; Pf growth 48h: 14%

What do the screens show for `Cc1cccc(NC(=O)CN2C(=S)NC(C)(C)CC2C)c1` (centres undefined)?
SARS PLP yeast: -7%; AmpC inh detg: -7%; Sm TGR inh: -3%; Pf growth 96h: 10µM*; AmpC inh no detg: -17%; Pf growth 48h: -3%

What do the screens show for `COc1ccc(NC(=O)NCCCN2CCC(Cc3ccccc3)CC2)cc1`?
SARS PLP yeast: 0%; AmpC inh detg: -7%; Sm TGR inh: 10%; Pf growth 96h: inconclusive; AmpC inh no detg: 14%; Pf growth 48h: -25%

What do the screens show for `COc1ccc(C(C)NC(=O)CN(c2cc(OC)ccc2OC)S(=O)(=O)c2ccccc2)cc1` (centres undefined)?
AmpC inh detg: -6%; Sm TGR inh: 3%

Results for O=C1c2ccccc2CN1c1ccccc1 ?
SARS PLP yeast: -7%; AmpC inh detg: inconclusive; Sm TGR inh: 2%; Pf growth 96h: 4.1µM*; AmpC inh no detg: -10%; Pf growth 48h: 96%

What do the screens show for `CC1(c2ccccc2)CC(C)(C)N(C(=O)CSc2nnc(N)s2)c2ccccc21` (centres undefined)?
SARS PLP yeast: -25%; AmpC inh detg: -4%; Sm TGR inh: -4%; Pf growth 96h: 5.2µM*; AmpC inh no detg: -11%; Pf growth 48h: inconclusive

Results for Cc1c(Cl)cccc1NC(=O)CCS(=O)(=O)c1ccc2c(c1)CC(=O)N2C ?
AmpC inh detg: 3%; Sm TGR inh: 1%

Results for Cc1cccc(NS(=O)(=O)c2ccc3c(c2)Cc2cc(S(=O)(=O)Nc4cccc(C)c4C)ccc2-3)c1C ?
SARS PLP yeast: -11%; AmpC inh detg: -3%; Sm TGR inh: -7%; Pf growth 96h: 25%; AmpC inh no detg: inconclusive; Pf growth 48h: 9.3µM*

How did COc1cc(OC)c(N(C)C(=O)C2CCCN(c3ncnc4c3nc3n4CCCCC3)C2)cc1Cl (centres undefined) do in these assays?
AmpC inh detg: -4%; Sm TGR inh: -5%

What do the screens show for `CCCCCCSc1cc(-c2nc3cnccn3c2NCCCC)ccc1OC`?
SARS PLP yeast: 1%; AmpC inh no detg: 48%

What do the screens show for `S=C(Nc1ccc(Oc2ccccc2)cc1)NC1CCCCC1`?
SARS PLP yeast: -29%; AmpC inh detg: 4%; Sm TGR inh: 6%; Pf growth 96h: 9%; AmpC inh no detg: -35%; Pf growth 48h: 0%

What do the screens show for `O=C(CSc1nnc(-c2cccs2)n1-c1ccccc1)Nc1ccccc1`?
SARS PLP yeast: 2%; AmpC inh detg: -2%; Sm TGR inh: -10%; Pf growth 96h: -22%; AmpC inh no detg: -13%; Pf growth 48h: inconclusive

Results for CCOC(=O)CNC(=O)c1cc(OC)cc(OC)c1 ?
SARS PLP yeast: 8%; AmpC inh detg: inconclusive; Sm TGR inh: inconclusive; Pf growth 96h: 0.93µM*; AmpC inh no detg: -10%; Pf growth 48h: 29%

How did CCOc1ccc(NC(=O)c2c(NCc3cccs3)sc3c2CCCCC3)cc1 do in these assays?
AmpC inh detg: 2%; Sm TGR inh: 7.9µM*

What do the screens show for `CCCc1nc2c(C)cc(C)cc2c(N)c1CC`?
SARS PLP yeast: 2%; AmpC inh detg: -6%; Sm TGR inh: 0%; Pf growth 96h: 10µM*; AmpC inh no detg: -19%; Pf growth 48h: 9.3µM*

How did O=S(=O)(c1ccc(Br)cc1)n1c(Cc2ccccc2)nc2ccccc21 do in these assays?
SARS PLP yeast: -15%; AmpC inh detg: inconclusive; Sm TGR inh: -3%; Pf growth 96h: inconclusive; AmpC inh no detg: -17%; Pf growth 48h: -7%

Results for Cc1cc(S(=O)(=O)C(CNC(=O)c2ccc(OC(C)C)cc2)c2cccs2)ccc1F (centres undefined) ?
AmpC inh detg: -1%; Sm TGR inh: -11%

Results for COc1ccc(NC(=S)NC(NC(=O)c2cccc(Cl)c2)C(Cl)(Cl)Cl)c([N+](=O)[O-])c1 (centres undefined) ?
SARS PLP yeast: -22%; AmpC inh detg: -9%; Sm TGR inh: -1%; Pf growth 96h: inconclusive; AmpC inh no detg: -16%; Pf growth 48h: 3.3µM*

What do the screens show for `CC1CCN(C(=O)C(C)NCc2ccc(F)cc2)CC1` (centres undefined)?
SARS PLP yeast: 5%; AmpC inh detg: inconclusive; Sm TGR inh: -9%; Pf growth 96h: inconclusive; AmpC inh no detg: -9%; Pf growth 48h: 2%

How did COc1ccc(S(=O)(=O)Nc2ccc(F)cc2)cc1N(C)S(=O)(=O)c1ccc(Cl)cc1 do in these assays?
SARS PLP yeast: inconclusive; AmpC inh detg: 0%; Sm TGR inh: 11%; Pf growth 96h: -20%; AmpC inh no detg: -8%; Pf growth 48h: 5.2µM*

What do the screens show for `O=C(N/N=C/C(Br)=C/c1ccccc1)C1CC1`?
SARS PLP yeast: -7%; AmpC inh detg: 9%; Sm TGR inh: inconclusive; Pf growth 96h: 9.3µM*; AmpC inh no detg: -27%; Pf growth 48h: inconclusive
